test: binders from COS7 lysate, DM2A8 probe, primary screen, torsin A project, cell lysate, small-molecule microarray, fluorescence 635/667 (AID 1065); conditions: higher = more signal, COS7 lysate expressing mutant human TOR1A

SMILES	composite z-score
O=c1cccc(CCc2ccccc2)o1	-0.322
COc1ccc([Si](C)(C)[C@H]2[C@H](CCn3cc(CCO)nn3)O[C@@]3(C(=O)N(Cc4ccc(N5CCOC5=O)cc4)c4ccccc43)[C@@H]2C)cc1	1.38
C=CC[C@@H](OC(=O)Nc1ccc(OC)cc1)c1ccc(O)c2ccccc12	0.129
CC(c1ccccc1)C(O)C1C=CC2C(=O)NC(=O)C2N1Nc1ccccn1 (configuration not stated)	-0.0988
CC(C)CNC(=O)[C@@H]1c2ccccc2C(=O)N(Cc2cc(C(F)(F)F)cc(C(F)(F)F)c2)[C@H]1c1ccc(CO)cc1	-0.249
C[C@]1(C(=O)NCc2ccccc2)c2ccccc2C(=O)N(Cc2cc(F)cc(C(F)(F)F)c2)[C@H]1c1ccc(CO)cc1	-0.512
O=C1O[C@H](c2ccccc2)[C@H](c2ccccc2)N2[C@H]1[C@@H](C(=O)Nc1nc3ccccc3s1)[C@]1(C(=O)Nc3ccccc31)[C@H]2c1ccc(O)cc1	0.108
CN(C)CCCNC(=O)[C@@]1(Cc2ccccc2I)c2ccccc2C(=O)N(Cc2ccccc2C(F)(F)F)[C@H]1c1ccc(CO)cc1	-1.14
CCCCCN1CC=CC23O[C@@H]4C=CCOC(=O)[C@@H]4[C@H]2C(=O)N(CCCO)[C@@H]3C1=O (some centres not stated)	0.777
C=C(CCCC)/C(=C/C[C@H](OC(C)=O)c1ccc(CO)o1)c1cnc2ccccc2c1	0.773
CC(C)NC(=O)[C@@]1(Cc2ccccc2I)c2ccccc2C(=O)N(Cc2ccccc2)[C@H]1c1ccc(CO)cc1	0.613
O=C1C2C=CC(C(O)c3ccc(B(O)O)cc3)N(Nc3ccccc3)C2C(=O)N1c1ccccc1 (configuration not stated)	0.0762
